Source: PubChem
This is a sample that favours compounds with a hit; in the whole collection about 14% have one here.
USP8 block: blocks human USP8 ubiquitin-rhodamine cleavage; purified USP8, Ub-rhodamine cleavage fluorescence, 30 min; inhibition, % at 20 µM; actives 4.2% (n = 47,000); AID 1645853
USP28 inh: human USP28 deubiquitinase inhibition; purified USP28, Ub-rhodamine cleavage fluorescence, 30 min; Q96RU2; inhibition, % at 25 µM; AID 1645857; actives 3% (n = 47,000)
USP17 block: inhibitors of human USP17 deubiquitinase; purified USP17, Ub-rhodamine cleavage fluorescence, 3 h; inhibition, % at 50 µM; A8MUK1; actives 6.5% (n = 47,000)
Target sequence (A8MUK1 whole entry, looked up): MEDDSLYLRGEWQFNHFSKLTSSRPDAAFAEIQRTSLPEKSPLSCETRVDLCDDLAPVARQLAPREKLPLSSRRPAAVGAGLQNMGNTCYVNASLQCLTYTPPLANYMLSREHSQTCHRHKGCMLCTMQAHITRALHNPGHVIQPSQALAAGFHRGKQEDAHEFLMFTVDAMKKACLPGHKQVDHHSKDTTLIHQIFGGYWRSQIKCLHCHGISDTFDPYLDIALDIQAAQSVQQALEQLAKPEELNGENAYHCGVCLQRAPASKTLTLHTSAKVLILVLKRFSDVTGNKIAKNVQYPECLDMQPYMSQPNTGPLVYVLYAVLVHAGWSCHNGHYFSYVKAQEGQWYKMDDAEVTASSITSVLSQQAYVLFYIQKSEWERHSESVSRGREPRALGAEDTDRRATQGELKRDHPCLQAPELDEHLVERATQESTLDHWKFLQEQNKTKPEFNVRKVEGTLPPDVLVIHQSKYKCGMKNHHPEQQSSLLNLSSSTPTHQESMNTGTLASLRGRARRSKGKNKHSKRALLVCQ
USP30 block: human USP30 deubiquitinase inhibition | actives 5.3% (n = 47,000) | purified USP30, Ub-rhodamine cleavage fluorescence | Q70CQ3 | AID 1645860 | inhibition, % at 25 µM
Each line names hits and unclear results; the compound was inactive in the other large screens. Rule as the data show it: active = inhibition above about 30%; inactive = the rest.

O=C(c1cscn1)N1CCC2(CN(Cc3ccc(-c4ccccc4)cc3)C2)C1	none
Cc1nn(-c2ccccc2)c2[nH]c(=O)c(CNC(C)c3cccs3)cc12 (stereo not given)	USP8 block 30
CCOC(=O)c1csc(NC(=O)c2ccccc2Br)n1	USP28 inh 41
CCC(C)NC(=O)C1CCN(c2nccc(-n3nc(C)cc3C)n2)CC1 (stereo not given)	none
COc1ccc(C2CCNc3ccccc3N2)cc1 (stereo not given)	USP8 block 36.9
O=C(c1c(F)cccc1F)N1CCC(c2nc3c(nnn3Cc3ccc(F)cc3)c(=O)[nH]2)CC1	none
Cc1cccc(C2(O)CCN(C(=O)c3nc4ccc(C)cc4[nH]3)CC2)c1	none
Cn1c(CCN2CCOCC2)nc2cc(NC(=O)c3ccc(F)cc3)ccc21	none
COCCCn1c(-c2ccccc2)cn2c3c(=O)[nH]c(=O)n(C)c3nc12	none
O=C(Nc1ccc2sccc2c1)c1ccc(S(=O)(=O)N2CCOCC2)cc1	none (no result: USP17 block)
CN1C(=O)C(Cc2nc3ccccc3c(=O)n2-c2ccccc2)c2cc(Br)ccc21 (stereo not given)	none
CSc1ccccc1NC(=O)c1ccc(-n2cccn2)nn1	USP17 block 61.9, USP30 block 41.0
O=c1c(-c2nc(-c3ccncc3)no2)cccn1Cc1c(F)cccc1Cl	USP8 block 51
COc1ccccc1-c1nc(SCC(=O)N2CCCC2)c2c(=O)n(C)c(=O)n(C)c2n1	none
COc1ccc(Nc2nc(C)c3c(n2)CCCC3=O)cc1	none
CN=C(N)NCCC[C@H](N)C(=O)O	USP30 block 31
O=C(CSc1nnnn1-c1ccccc1)Nc1ccccc1	USP17 block 51, USP30 block 46
CNC(=O)[C@@]12CCCN(c3ncccn3)[C@@H]1CN(Cc1cccc(OC)c1)C2	none
CC1CCCN(C(=O)C2CCN(c3cncnc3N3CCOCC3)CC2)C1 (stereo not given)	none
COc1ccccc1-c1noc2ncnc(N(Cc3ccco3)CC3CCCO3)c12 (stereo not given)	USP30 block 36.1
Cc1ccc(-c2nc(NC(=O)COc3ccc(Cl)cc3)no2)cc1	USP8 block 92.5, USP28 inh 89.1, USP17 block 92.7
CC(C)n1nccc1-c1cnc(CC2CCN(S(C)(=O)=O)CC2)cn1	USP30 block 31
C=CCn1c(O)c(C2c3cc([N+](=O)[O-])ccc3Oc3[nH]c(=O)n(CC=C)c(=O)c32)c(=O)[nH]c1=O (stereo not given)	none
O=C(N[C@@H]1CC[C@@H](Oc2cccc(F)c2)[C@H](O)[C@H]1O)c1cccc(F)c1	none
O=C(Nc1nccn(-c2ccc(F)cc2)c1=O)c1ccccc1	none
Cn1c(=O)[nH]c(=O)c2c1nc1n(CCc3ccccc3)c(-c3ccccc3)cn21	USP17 block 53.6, USP30 block 49.9
O=C(NCc1ccccc1)c1ccccc1OCc1ccc2c(c1)OCO2	USP17 block 31.0, USP30 block 34.9
CCn1c(CNc2ccc(C)cc2)nnc1SCC(=O)Nc1ccccc1Cl	none
NC(=O)c1nc(-c2ccccn2)nc2c1[nH]c(=O)n2-c1ccc2c(c1)OCO2	USP17 block 42.7, USP30 block 42.8
Cc1cc2nc(N3CCOCC3)n(CC(=O)Nc3cccc(F)c3)c(=O)c2n1C	USP17 block 38
CC(=O)Nc1cc2cc(-n3cccc3)ccc2oc1=O	USP17 block 59
COc1cc(OC)cc(-n2c(=O)c3sccc3n(CC(=O)c3ccc(Cl)cc3)c2=O)c1	USP17 block 34.8, USP30 block 30.4
COc1cc(OC)cc(N2C(=O)N(CC(=O)c3ccc(Br)cc3)c3ccccc3S2(=O)=O)c1	USP8 block 33.4, USP17 block 30.3
O=C(Cc1ccccc1)N1CCC(c2nc3c(nnn3Cc3ccc(F)cc3)c(=O)[nH]2)CC1	USP30 block 31
Cc1cc(-c2ccc(S(=O)(=O)NCCc3ccccc3)s2)on1	USP30 block 35.3
CCN(CCCNC(=O)CCc1nnc2n(Cc3ccccc3)c(=O)c3ccccc3n12)c1cccc(C)c1	USP30 block 41.9 (no result: USP17 block)
CC(C)(C)OC(=O)N1CCN(c2nccn3nc(-c4ccccc4)cc23)CC1	none
CCOc1ccccc1NC(=O)CN1C(=O)c2cccc3cccc1c23	USP8 block 68
Cc1sc2ncnc(OCc3ccc([N+](=O)[O-])cc3)c2c1C	USP28 inh 46.1
Cc1ccc(Cl)cc1NC(=O)Cn1c(=O)n(CCC(=O)NCc2ccco2)c(=O)c2ccccc21	USP8 block 63.8, USP30 block 32.5
Cc1c(NC(=O)c2cccc3c2SCCC3=O)cccc1[N+](=O)[O-]	none (no result: USP28 inh, USP30 block)
CS(=O)(=O)c1ccc2nc(N(Cc3cccnc3)C(=O)c3ccc4ccccc4c3)sc2c1	USP8 block 63, USP17 block 53, USP30 block 52
Fc1ccc(Nc2nc(Nc3cccc(F)c3)nc3nccnc23)cc1	USP30 block 61.2
CCn1nc(C(=O)OCC(=O)NCCc2ccc(Cl)cc2)c2ccccc2c1=O	none
N#Cc1ccc(NC(=O)N2CCC(c3nc4c(nnn4Cc4ccc(F)cc4)c(=O)[nH]3)CC2)cc1	USP17 block 30, USP30 block 30
Cc1nc(N2CCOCC2)ncc1-c1cc(=O)[nH]c(N2c3ccccc3CC2C)n1 (stereo not given)	none
Cc1ccc(S(=O)(=O)N2CCOC23CCN(C(=O)c2ccccc2)CC3)cc1	USP30 block 32.9
COc1ccc2[nH]c3c(c2c1)CCN1C(=O)N(c2ccccc2C(=O)NCc2ccc4c(c2)OCO4)C(=O)[C@]31C	none
N#Cc1c2ccc(OCc3ccc(Br)cc3)cc2n2ccccc12	none
Cc1cc(N2CCC(NC(=O)NCc3ccc(F)cc3)C2=O)ccc1F (stereo not given)	USP17 block 70
Cc1ccccc1C(=O)Nc1cccc(SC(C(=O)Nc2ccc(O)c(C(=O)O)c2)c2ccccc2)c1 (stereo not given)	USP30 block 38.2
CC(C)NC(=O)[C@H](Cc1ccccc1)NC(=O)N1CCn2c1nc1ccccc12	USP17 block 33, USP30 block 62
N#Cc1ccccc1OCC(=O)NCc1ccc2c(c1)OCO2	none
O=S(=O)(Nc1ccc2[nH]ncc2c1)c1ccc2c(c1)CCC2	none
CC1C/C=C2\SCC(NC(=O)c3coc(n3)C[C@H](O)C[C@H](O)/C=C/C=C/CNC2=O)C(=O)O1 (stereo not given in full)	none
Cn1nc(C(C)(C)C)cc1C(=O)N1CCC[C@H](C(=O)c2ccccc2F)C1	none
O=C(NCc1cccnc1)c1csc(Cc2ccccc2Cl)n1	none
CCn1cnc2c(-c3ccccc3)cn(CC(=O)NCc3ccc(F)cc3)c2c1=O	none
O=C1CCCN1Cc1ncn2c1CN(S(=O)(=O)c1ccccc1)CCC2	none
Cc1cccc(NC(=O)C(C)n2cnc3nc(N4CCCCC4)ncc3c2=O)c1 (stereo not given)	none
CC(C)CN1CC2(CCN(C(=O)c3ccc[nH]3)CC2)COc2ccccc2S1(=O)=O	none
COc1ccc([N+](=O)[O-])cc1C1N(c2ccccc2)CCN1c1ccccc1	USP17 block 31.1
CSc1cccc(C(=O)Nc2ccc(-c3nc4ccccc4[nH]3)cc2)c1	USP17 block 62.9, USP30 block 32.3
COc1ccc(CNC(=O)CCc2nc3sc4c(c3c(=O)[nH]2)CCCCC4)cc1	USP17 block 50.7
COc1ccc(CCC(=O)Nc2nnc(C3CC(=O)N(c4ccc(C)cc4)C3)s2)cc1 (stereo not given)	none
Oc1cc(OCc2cccc(C(F)(F)F)c2)ccc1-c1ccn[nH]1	USP8 block 75.2, USP28 inh 81.2, USP17 block 42.2
COC(=O)c1sccc1OCC(=O)c1sc(-c2ccccc2)nc1C	none
